Records with an inconclusive call do not appear. Where a call stands in place of a potency, no number is given. Calls of active or inactive are those of the source. The call rests on the fitted dose curve; in most records, active means well fitted inhibition curve with a large enough effect; inconclusive means small, poorly fitted or top-dose-only effect; inactive means flat fitted curve, though single readings scatter.
Molecular target: Luciferin 4-monooxygenase (Photuris pensylvanica) (UniProt Q27757)
Experiment: Secondary Assay for Luciferase (Kinase-Glo TM) Inhibition Counterscreen
Description: NIH Chemical Genomics Center [NCGC] Malcolm Walkinshaw, Hugh Morgan, Linda Gilmore University of Edinburgh, UK MLPCN Grant: 1 R03 MH085697-01 NCGC Assay Overview: Luciferase (Kinase-Glo, Promega Corporation) was assayed for its ability to generate light using ATP and luciferin as substrates. The ATP concentration in the assay (10 uM) was within the linear range of enzyme activity for the assay conditions used. This assay was used as an counter screen for human pyruvate kinase M2 isoform.
NCGC Assay Protocol Summary: Four uL of substrate mix (final concentration, 50 mM imidazole pH 7.2, 50 mM KCl, 7 mM MgCl2, 10 uM ATP, 0.01% Tween 20, 0.05% BSA) was dispensed into white 1536 well plates. Twenty-three nL of compound was delivered by a pin tool and 2 uL of luciferase detection mix (Kinase-Glo, Promega)) was added. Following 8-minute incubation at ambient temperature, luminescence was measured by a ViewLux (Perkin Elmer) at 5 seconds exposure/plate. Data were normalized to the controls for basal activity (DMSO only) and 100% inhibition (40 uM SIB 1757) and curve fitting was performed using Hill equation.
Potency means the concentration at half of the fitted maximal effect.

SMILES | Potency
C[C@]12CC[C@@H]3c4ccc(O)c(O)c4CC[C@H]3[C@@H]1CC[C@@H]2O | inactive
Cc1ccc(C(=O)n2c(N)nc3ccccc32)cc1 | 11.6 µM (active)

— PubChem BioAssay AID2530 (National Center for Advancing Translational Sciences (NCATS), 2010)
